Screens (PubChem)
A selection: hits, their analogues and other compounds. The true share with any hit is near 2.4%.
D2 PAM-1: Beta-Arrestin HTS for Positive Allosteric Modulators of the Human D2 Dopamine Receptor: Potentiators. D(2) dopamine receptor (Homo sapiens), P14416. DiscoveRx D2 beta-arrestin cells, luminescence, 90 min; 100% = 57 uM dopamine signal. potentiation, % (test concentration not listed). actives 0.23% (n = 360,000). AID 624464, 2012; in the data active = potentiation above about 50%; inconclusive = mostly about 30% to 49%
Target sequence (P14416 whole entry, looked up): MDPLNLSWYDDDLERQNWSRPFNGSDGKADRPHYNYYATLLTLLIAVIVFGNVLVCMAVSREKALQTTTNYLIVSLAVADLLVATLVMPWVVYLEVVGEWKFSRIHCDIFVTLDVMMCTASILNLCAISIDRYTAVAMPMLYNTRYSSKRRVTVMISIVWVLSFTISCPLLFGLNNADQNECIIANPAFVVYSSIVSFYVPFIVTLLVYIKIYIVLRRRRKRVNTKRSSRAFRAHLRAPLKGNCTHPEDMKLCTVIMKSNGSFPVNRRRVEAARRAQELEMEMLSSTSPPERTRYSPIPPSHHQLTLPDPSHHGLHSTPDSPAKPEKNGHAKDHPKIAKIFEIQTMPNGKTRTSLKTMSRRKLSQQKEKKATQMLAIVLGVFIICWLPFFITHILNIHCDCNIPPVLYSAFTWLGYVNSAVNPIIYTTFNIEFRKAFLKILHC
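PathHunter D2 cells, attached overnight at 37 deg C, received compound in DMSO plus dopamine at EC20 (50 nM final) for 90 min at 37 deg C. Beta-arrestin recruitment was read as luminescence after 1 h with detection reagent at ambient temperature.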
D2 ag-1: HTS Assay for Allosteric Agonists of the Human D2 Dopamine Receptor: Primary Screen for Agonists. activation, % at 2 µM. actives 0.53% (n = 340,000). HEK293 T-REx D2 cells, calcium flux agonist mode. AID 485358, 2010. D(2) dopamine receptor (Homo sapiens), P14416;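 active = activation over 3 SD above normal in the single-dose calcium agonist read, cut at about 30% in these data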; note: 0% is about no effect
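Tetracycline-induced HEK293 T-REx cells with force-coupled D2 receptor, plated overnight at 30 C, loaded with no-wash calcium dye. After a 10 s baseline, compound was pin-added and calcium flux read kinetically for 180 s; calcium rises flagged agonists.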
D2 PAM-2: HTS Assay for Positive Allosteric Modulators of the Human D2 Dopamine Receptor: Primary Screen for Potentiators; HEK293 T-REx D2, calcium flux, EC20 dopamine potentiation; potentiation, % at 10 µM; actives 0.34% (n = 340,000);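 active = potentiation over 3 SD above the plate norm, cut at about 30% in these data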; note: 0% is about no effect
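Calcium flux readout, no-wash dye, 1 read/s. Inducible HEK293 Trex D2 line, overnight 30 C. Compound alone 180 s (agonist flags), then EC20 dopamine, another 180 s to score potentiation.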
D2 ag-2: Beta-Arrestin HTS for Positive Allosteric Modulators of the Human D2 Dopamine Receptor: Agonists. D(2) dopamine receptor (Homo sapiens), P14416. DiscoveRx PathHunter D2 beta-arrestin, luminescence, 90 min; 100% = 57 uM dopamine signal. activation, % (no concentration beside the values). actives 0.084% (n = 360,000); in the data active = activation above about 40%; inconclusive = between about 15% and that limit
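Agonist mode: compounds alone added to overnight-plated D2 PathHunter cells for 90 min at 37 C, with 57 uM final dopamine (EC100) defining full response. Beta-arrestin recruitment detected by chemiluminescent reagent, read after 1 h at ambient temperature.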
D2 antag: HTS Assay for Allosteric Antagonists of the Human D2 Dopamine Receptor: Primary Screen for Antagonists. actives 2% (n = 340,000). inhibition, % at 10 µM. AID 485344, 2010. HEK293 TREx D2 cells, calcium flux, dopamine EC80; in the data active = inhibition above about 30%; inactive = below that, where a call was filed; note: 0% is about no effect
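Cells plated overnight at 30 C with tetracycline; no-wash calcium dye, 30–90 min RT; 10 s baseline; compound pinned; 180 s read; EC80 dopamine added; another 180 s read.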
* = called active by the depositor; ? = inconclusive; nt = not tested or not shown.

SMILES	D2 PAM-1	D2 ag-1	D2 PAM-2	D2 ag-2	D2 antag
Cc1ccccc1CC(=O)NC1CCN(Cc2ccccc2)CC1	-24	0	-37	-1	56*
COc1ccc(NC(=O)Cn2ccn(-c3ccc(F)c(F)c3)c(=O)c2=O)cc1Cl	nt	0	4	nt	nt
S=C(Nc1ccc(Cl)cc1Cl)N1CCN(c2ccccn2)CC1	-1	8	1	2	18
O=C(OCn1nnc2ccccc2c1=O)c1cc2ccccc2o1	-5	1	8	0	69*
O=C(Cn1cc([N+](=O)[O-])cn1)NCCc1nc2ccccc2[nH]1	0	2	4	-7	-1
CN(C)CCNC(=O)c1ccc(Cn2c(=O)c3cccn3c3cccnc32)cc1	nt	2	-7	nt	nt
Cc1ccccc1C(=O)NC1CCN(C(=O)N2CCOCC2)CC1	-3	0	36*	-1	12
C=CCOC(=O)c1cc(-c2ccc(/C=C3\C(=O)NC(=O)C(C#N)=C3C)o2)ccc1Cl	2	0	-4	-1	-14
Cc1ccc(NC(=O)/C=C/c2cccc(C(F)(F)F)c2)cc1	-9	1	-21	-3	69*
CCCC1CCc2c(sc(NC(=O)OCC)c2C#N)C1 (stereo not given)	-1	-1	34*	-2	nt
CCN(C(=O)c1ccc2c(c1)OCO2)C1CCS(=O)(=O)C1 (stereo not given)	-15	1	-18	-2	39*
Cc1cccn2c(=O)c3cc(C#N)c(=O)n(Cc4cccnc4)c3nc12	-16	0	1	0	41*
CCOc1ccc(NC(=O)N2CC=C(c3c[nH]c4ccccc34)CC2)cc1	nt	-1	-18	nt	nt
Nc1nc(Nc2ccccc2F)nc(N2CCCC2)c1[N+](=O)[O-]	0	0	7	-2	-7
CCN(c1ccccc1)S(=O)(=O)c1ccc(NC(=O)c2cc(=O)c3cc(C)ccc3o2)cc1	nt	nt	-12	nt	nt
Cc1ccc(NC(=O)CN(C)C(=O)c2ccc(COc3ccccc3)cc2)cc1	0	-1	-1	-5	-2
O=C(Nc1ccc(Cl)cc1Cl)N1CCN(c2ncccn2)CC1	3	6	0	-3	-14
Cc1ccccc1NC(=O)Cc1nc(COC(=O)CNS(=O)(=O)c2cccc(Br)c2)cs1	-5	0	-8	-1	35*
O=C(Cc1ccc(Cl)cc1)NNC(=S)NC(=O)c1cccnc1	-7	1	3	3	40*
COc1ccc(Br)cc1S(=O)(=O)n1c([N+](=O)[O-])cnc1C	-9	1	2	-3	34*
CC(OC(=O)c1c2c(nc3ccccc13)/C(=C\c1ccc3c(c1)OCO3)CCC2)C(=O)Nc1ccc(S(N)(=O)=O)cc1 (stereo not given)	6	100*	7	9	8
COc1cc(-c2cc(=O)c3c(O)c(OC)c(OC)c(O)c3o2)ccc1O	88*	0	17	9	0
c1ccc2c(c1)OCC(CNCC1COc3ccccc3O1)O2 (stereo not given)	-10	37*	-28	1	64*
CCN(CC)c1ccc(CN(C(=O)c2cccs2)C2CCS(=O)(=O)C2)cc1 (stereo not given)	-14	0	9	-5	30*
CC(=O)Nc1ccc(C)cc1NC(C)=O	6	-1	-5	-3	35*
SMILES	D2 PAM-1	D2 ag-1	D2 PAM-2	D2 ag-2	D2 antag
O=C(/C=C/c1cccc(C(F)(F)F)c1)Nc1cccc(C(F)(F)F)c1	-1	1	-10	4	19
N#CC1=C(N)Oc2n[nH]c(-c3cccnc3)c2C1c1ccc([N+](=O)[O-])o1 (stereo not given)	55*	1	6	9	8
CCOCCCNC(=O)c1cnc2sc(N3CCCCCC3)nn2c1=O	nt	1	-4	nt	nt
CCN1CCN(CCNC(=O)c2ccc3c(c2)N(Cc2ccc(F)cc2)C(=O)c2ccccc2S3=O)CC1 (stereo not given)	-40	1	-20	-2	55*
C=CCn1c(SCn2nnc3ccccc3c2=O)nnc1-c1ccc(F)cc1	-1	0	8	2	-6
O=C(CSc1nc(-c2ccccc2)c2ccccc2n1)Nc1ccc(F)cc1	nt	0	6	nt	nt
Cc1ccc(NC(=O)CS(=O)CC(=O)N(C2CCCC2)C(C)C(=O)NC2CCCCC2)cc1 (stereo not given)	-27	0	49*	-1	2
CCOC(=O)N1CCc2c(sc(NCc3cccc(F)c3)c2C(=O)Nc2ccc(OC)cc2OC)C1	nt	0	17	nt	nt
Cc1ccc(SC[C@H](c2ccccc2)N2CCN(CCc3ccccc3)CCC2=O)cc1	-30	0	-8	3	41*
O=S(=O)(c1cc(Br)c(Br)s1)N1CCN(c2ccccc2)CC1	nt	0	-1	nt	nt
O=C(NCc1ccco1)C1CCCN1C(=O)Nc1cccc(Cl)c1 (stereo not given)	4	-2	-10	-3	56*
CN(C)Cc1nc2c(c(=O)[nH]1)C1(CCCCC1)Cc1ccccc1-2	-16	1	-5	-3	37*
COc1ccc(NC(=S)NNS(=O)(=O)c2ccc3ccccc3c2)c(OC)c1	-5	2	-4	-1	43*
COc1ccccc1N1CCN(CC(=O)Nc2ccc(Cl)c(C(F)(F)F)c2)CC1	-19	1	-30	3	81*
CCCCSCCCNC(=O)c1ccc2c(c1)N(CC)C(=O)c1ccccc1S2=O (stereo not given)	-20	1	-28	-2	30*
CC(C)(C)C(=O)/C=c1\s/c(=C\c2ccc(-c3ccc([N+](=O)[O-])cc3)o2)c(=O)n1CC(=O)NC(N)=O	4	206*	-29	4	91*
CCCCOc1ccccc1NC(=O)CC1Sc2ccccc2NC1=O (stereo not given)	nt	6	-13	nt	nt
O=C(c1ccc2c(c1)N(Cc1ccc(F)cc1)C(=O)c1ccccc1S2=O)N1CCC(Cc2ccccc2)CC1 (stereo not given)	nt	0	15	nt	nt
CCCn1cc(S(=O)(=O)c2ccccc2)c(=O)c2cc(OC)c(OC)cc21	-7	0	39*	-3	1
Cc1ccccc1Cn1cnc2c(NS(C)(=O)=O)c(C)c(C)cc21	-3	0	-5	1	35*
